According to the supplement of paper PMC9694430:

Tests used:
Assay in all cases: thermal shift delta Tm vs DMSO control; higher = stronger stabilization (binding)
Conditions in all cases: 12.5 µM; protein concentration 2 µM
LOC_OS02G45750-cb003 = tested on: LOC_OS02G45750-cb003
In short: (§1)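 Rice kinase domain constructs were expressed in E. coli, purified, and tested by differential scanning fluorimetry with compound added in DMSO. Each well of a 96-well plate held 19.5 μl of 2 μM kinase in 100 mM potassium phosphate pH 7.5, 150 mM NaCl, 10% glycerol and 5 × SYPRO Orange, and fluorescence was read from 25°C to 95°C at 0.05°C/s. The melting temperature shift is the mean of triplicates, taken against protein with DMSO alone after Boltzmann fitting.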

LOC_OS02G54510-cb004 = tested on: LOC_OS02G54510-cb004
In short: as §1

LOC_OS03G04050-cb001 = tested on: LOC_OS03G04050-cb001
In short: as §1

LOC_OS03G12390-cb001 = tested on: LOC_OS03G12390-cb001
In short: as §1

LOC_OS03G27990-cb004 = tested on: LOC_OS03G27990-cb004
In short: as §1

LOC_OS03G50450-cb001 = tested on: LOC_OS03G50450-cb001
In short: as §1

LOC_OS03G50810-cb003 = tested on: LOC_OS03G50810-cb003
In short: as §1

LOC_OS04G35114-cb001 = tested on: LOC_OS04G35114-cb001
In short: as §1

LOC_OS04G38480-cb003 = tested on: T1, LOC_OS04G38480-cb003
T1 sequence (whole entry): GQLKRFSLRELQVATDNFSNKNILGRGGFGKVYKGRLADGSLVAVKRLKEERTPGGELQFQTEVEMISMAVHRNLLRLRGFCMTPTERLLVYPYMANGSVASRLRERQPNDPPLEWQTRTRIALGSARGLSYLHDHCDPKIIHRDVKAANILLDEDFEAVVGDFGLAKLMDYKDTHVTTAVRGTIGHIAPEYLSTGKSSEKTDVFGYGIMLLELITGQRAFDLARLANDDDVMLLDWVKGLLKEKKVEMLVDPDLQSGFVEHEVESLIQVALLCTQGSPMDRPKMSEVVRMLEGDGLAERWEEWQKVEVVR
In short: as §1

LOC_OS04G41100-cb001 = tested on: T2, LOC_OS04G41100-cb001
T2 sequence (whole entry): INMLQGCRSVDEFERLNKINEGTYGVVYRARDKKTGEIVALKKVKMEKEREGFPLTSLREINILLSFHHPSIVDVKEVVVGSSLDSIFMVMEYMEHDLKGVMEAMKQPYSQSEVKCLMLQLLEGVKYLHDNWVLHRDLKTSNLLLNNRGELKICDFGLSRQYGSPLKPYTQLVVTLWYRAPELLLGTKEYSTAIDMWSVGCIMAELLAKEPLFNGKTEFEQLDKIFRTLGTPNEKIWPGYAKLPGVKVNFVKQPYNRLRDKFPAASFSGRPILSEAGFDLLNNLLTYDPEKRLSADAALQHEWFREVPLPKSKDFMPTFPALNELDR
In short: as §1

LOC_OS04G57630-cb004 = tested on: LOC_OS04G57630-cb004
In short: as §1

LOC_OS05G07850-cb002 = tested on: LOC_OS05G07850-cb002
In short: as §1

LOC_OS05G16824-cb004 = tested on: LOC_OS05G16824-cb004
In short: as §1

LOC_OS05G28520-cb001 = tested on: LOC_OS05G28520-cb001
In short: as §1

LOC_OS05G30820-cb001 = tested on: LOC_OS05G30820-cb001
In short: as §1

LOC_OS05G43570-cb004 = tested on: LOC_OS05G43570-cb004
In short: as §1

LOC_OS06G16330-cb003 = tested on: LOC_OS06G16330-cb003
In short: as §1

LOC_OS06G22820-cb001 = tested on: T3, LOC_OS06G22820-cb001
T3 sequence (whole entry): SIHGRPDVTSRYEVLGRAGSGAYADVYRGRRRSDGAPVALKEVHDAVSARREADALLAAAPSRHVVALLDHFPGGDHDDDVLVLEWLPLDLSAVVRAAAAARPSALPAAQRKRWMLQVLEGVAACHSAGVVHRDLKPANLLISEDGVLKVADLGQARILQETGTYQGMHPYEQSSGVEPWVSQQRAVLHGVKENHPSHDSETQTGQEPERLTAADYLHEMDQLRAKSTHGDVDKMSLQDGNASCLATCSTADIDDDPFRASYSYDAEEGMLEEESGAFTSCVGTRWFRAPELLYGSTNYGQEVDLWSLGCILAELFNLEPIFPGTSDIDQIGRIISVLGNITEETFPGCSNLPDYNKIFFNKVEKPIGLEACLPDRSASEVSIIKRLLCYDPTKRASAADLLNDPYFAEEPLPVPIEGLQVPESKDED
In short: as §1

LOC_OS07G06570-cb004 = tested on: LOC_OS07G06570-cb004
In short: as §1

LOC_OS07G07230-cb001 = tested on: LOC_OS07G07230-cb001
In short: as §1

LOC_OS06G16330-cb003, sequence (as listed by the source): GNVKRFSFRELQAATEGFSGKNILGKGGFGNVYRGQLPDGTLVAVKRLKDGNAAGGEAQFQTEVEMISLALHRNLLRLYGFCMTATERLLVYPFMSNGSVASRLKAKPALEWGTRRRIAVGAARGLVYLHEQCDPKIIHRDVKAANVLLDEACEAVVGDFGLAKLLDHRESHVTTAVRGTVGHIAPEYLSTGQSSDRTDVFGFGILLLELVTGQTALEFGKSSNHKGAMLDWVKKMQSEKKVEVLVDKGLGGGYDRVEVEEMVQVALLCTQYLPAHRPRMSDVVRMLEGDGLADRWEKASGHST

Row | Structure (SMILES) | thermal shift delta Tm (LOC_OS02G45750-cb003) | thermal shift delta Tm (LOC_OS02G54510-cb004) | thermal shift delta Tm (LOC_OS03G04050-cb001) | thermal shift delta Tm (LOC_OS03G12390-cb001) | thermal shift delta Tm (LOC_OS03G27990-cb004) | thermal shift delta Tm (LOC_OS03G50450-cb001) | thermal shift delta Tm (LOC_OS03G50810-cb003) | thermal shift delta Tm (LOC_OS04G35114-cb001) | thermal shift delta Tm (LOC_OS04G38480-cb003) | thermal shift delta Tm (LOC_OS04G41100-cb001) | thermal shift delta Tm (LOC_OS04G57630-cb004) | thermal shift delta Tm (LOC_OS05G07850-cb002) | thermal shift delta Tm (LOC_OS05G16824-cb004) | thermal shift delta Tm (LOC_OS05G28520-cb001) | thermal shift delta Tm (LOC_OS05G30820-cb001) | thermal shift delta Tm (LOC_OS05G43570-cb004) | thermal shift delta Tm (LOC_OS06G16330-cb003) | thermal shift delta Tm (LOC_OS06G22820-cb001) | thermal shift delta Tm (LOC_OS07G06570-cb004) | thermal shift delta Tm (LOC_OS07G07230-cb001)
1 | OC1CCC(Nc2ncc3nc(Nc4c(F)cc(F)cc4F)n([C@H]4CCOC4)c3n2)CC1 (stereo not given in full) [Tanzisertib(CC-930)] | 0.96 °C | 0.18 °C | 0.57 °C | 0.23 °C | 0.5 °C | 0.44 °C | 0.62 °C | 0.93 °C | 1.65 °C | 0.44 °C | -0.03 °C | 0.72 °C | 2.14 °C | 0.46 °C | 0.23 °C | 0.42 °C | -0.07 °C | 0.59 °C | 1.81 °C | 0.44 °C
2 | CCS(=O)(=O)N1CC(CC#N)(n2cc(-c3ncnc4[nH]ccc34)cn2)C1 | 2.13 °C | 1.15 °C | 0.77 °C | 1.62 °C | 0.66 °C | 1.09 °C | 0.62 °C | 1.29 °C | 0.44 °C | 0.43 °C | -0.03 °C | 4.2 °C | -0.69 °C | 0.54 °C | 0.72 °C | 0.88 °C | 2.6 °C | 0.77 °C | 1.1 °C | 0.82 °C
3 | CNC(=O)c1ccccc1Nc1cc(Nc2ccc(N3CCOCC3)cc2OC)ncc1C(F)(F)F | 5.48 °C | 0.23 °C | 0.62 °C | 7.78 °C | 3.73 °C | 0.25 °C | 1.97 °C | 6.3 °C | 3.08 °C | 0.19 °C | 3.79 °C | 7.4 °C | 9.96 °C | 1.03 °C | 3.54 °C | 0.9 °C | 6.99 °C | 0.82 °C | 1.56 °C | 0.72 °C
4 | Nc1nc(Nc2ccc(S(N)(=O)=O)cc2)nn1C(=O)c1c(F)cccc1F | 9.34 °C | 2.82 °C | -0.19 °C | 9.07 °C | 3.59 °C | 0.97 °C | 3.42 °C | 4.58 °C | 2.97 °C | 2.3 °C | 1.19 °C | 12.5 °C | 8.94 °C | 0.98 °C | 1.95 °C | 0.82 °C | 8.67 °C | -0.12 °C | 1.81 °C | 0.21 °C
5 | C=CC(=O)N1CC[C@@H](Oc2nc(Nc3ccc(N4CCC(N5CCN(C)CC5)CC4)cc3)c(C(N)=O)nc2CC)C1 [Naquotinib(ASP8273)] | 0 °C | 3.07 °C | 0.21 °C | 9.13 °C | 5.37 °C | 4.82 °C | 5.96 °C | 8.09 °C | 3.19 °C | 0.5 °C | 3.28 °C | 13.1 °C | 11.6 °C | 1.04 °C | 0.55 °C | 0.27 °C | 10 °C | 0.25 °C | 1.6 °C | 0.69 °C
6 | N[C@@H]1CCCN(c2c(/C=C3\SC(=O)NC3=O)cccc2-c2ccccc2)C1 | 0.09 °C | -0.11 °C | 0.23 °C | -0.15 °C | 0.47 °C | 0.53 °C | 0.13 °C | 0.97 °C | 0.39 °C | 0.61 °C | 0.42 °C | 2.29 °C | -1.84 °C | 0.64 °C | 0.34 °C | -0.01 °C | -0.21 °C | 0.41 °C | 1.48 °C | 0.3 °C
7 | CN1CC(O)C2=C/C(=N/NC(N)=O)C(=O)C=C21 (stereo not given) [Carbazochrome] | 0.38 °C | 0.29 °C | 0.65 °C | 0.05 °C | 0.64 °C | 0.96 °C | 0.41 °C | -0.02 °C | 0.38 °C | 0.2 °C | -0.07 °C | 1.06 °C | -3.49 °C | -0.11 °C | 0.11 °C | 0.35 °C | 0.27 °C | 0.09 °C | 0.68 °C | 0.58 °C
8 | CNC(=O)c1ccc(C)c(-n2c(C)cc(OCc3ccc(F)cc3F)c(Br)c2=O)c1 | 0.5 °C | 0.06 °C | 0.28 °C | 0.6 °C | 0.15 °C | 0.27 °C | 0.59 °C | 0.14 °C | 0.62 °C | 0.73 °C | 0.7 °C | 0.4 °C | 0.62 °C | 0.4 °C | 0.44 °C | 0.56 °C | 0.1 °C | 0.38 °C | 0.59 °C | -0.01 °C
9 | CC(C)(O)CC(=O)NCCn1ccc2ncnc(Nc3ccc(Oc4cccc(C(F)(F)F)c4)c(Cl)c3)c21 | 0.62 °C | -0.25 °C | 0.51 °C | 1.74 °C | 0.47 °C | 0.94 °C | 1.03 °C | 0.12 °C | 1.78 °C | 0.52 °C | 1.06 °C | 0.82 °C | 2.1 °C | -0.31 °C | 0.35 °C | 1.03 °C | 0.72 °C | 1.33 °C | 0.78 °C | -1.32 °C
10 | CCN1CCN(Cc2ccc(C(=O)Nc3ccc(C)c(Oc4ccc5c(c4)CC(=O)N5)c3)cc2C(F)(F)F)CC1 | 1.5 °C | 0.41 °C | 0.79 °C | 0.12 °C | 0.67 °C | 1.13 °C | 0.7 °C | 1.2 °C | 1.7 °C | 0.5 °C | 0.33 °C | -0.13 °C | 2.03 °C | 0.4 °C | 0.41 °C | 0.42 °C | 0.43 °C | 0.56 °C | 0.16 °C | 0.28 °C
